Calls of active or inactive are those of the source. The calls were made as follows: active = hit-call score of the fitted dose curve at least 0.9, where 1 is the maximum; inactive = score below 0.9.
What was measured:
Details in all cases: mRNA level, 48 h; actives raise or lower the signal
[1] = read-out: Peroxisomal acyl-coenzyme A oxidase 1 (ACOX1) gene, ACOX1 (gene 51); assay: LTEA_HepaRG_ACOX1: Life Technologies and Expression Analysis (LTEA) Assay for Peroxisomal acyl-coenzyme A oxidase 1 (ACOX1) gene using HepaRG (AID 2283467)
In short: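 Measured by qRT-PCR against three housekeeping genes: ACOX1 transcript change in human HepaRG cells after 48 h dosing. Concentrations ran up to 100 uM in half-log steps. Curves were fitted bidirectionally relative to 0.5% DMSO.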

[2] = read-out: Alkaline Phosphatase, Placental (ALPP) gene, ALPP (gene 250); assay: LTEA_HepaRG_ALPP: Life Technologies and Expression Analysis (LTEA) Assay for Alkaline Phosphatase, Placental (ALPP) gene using HepaRG (AID 2283468);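 as to AC50: differentiated human HepaRG liver cells in serum-free induction medium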
In short: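 HepaRG, 48 h plating then 48 h dosing, serum-free induction medium, 0.5% DMSO. 8 conc, half-log, max 100 uM, duplicates. Endpoint: ALPP transcript by qRT-PCR, housekeeping-normalized; gain or loss fitted vs DMSO.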

[3] = read-out: Bcl-2 (BAD) gene, BAD (gene 572); assay: LTEA_HepaRG_BAD: Life Technologies and Expression Analysis (LTEA) Assay for Bcl-2 (BAD) gene using HepaRG (AID 2283469)
In short: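 BAD transcript change, measured by qRT-PCR against three housekeeping genes and fitted in both directions relative to 0.5% DMSO, after 48 h chemical treatment of human HepaRG liver cells at concentrations up to 100 uM.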

[4] = read-out: Bcl-2 (BAX) gene, BAX (gene 581); assay: LTEA_HepaRG_BAX: Life Technologies and Expression Analysis (LTEA) Assay for Bcl-2 (BAX) gene using HepaRG (AID 2283470)
In short: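 HepaRG (human liver), 48 h exposure, duplicate wells. 8-pt curve, half-log from 100 uM, 0.5% DMSO. BAX transcript by TaqMan qRT-PCR; ACTB/GAPDH/POLR2A normalization; gain or loss vs DMSO baseline.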

[5] = read-out: adenosine kinase (ADK) gene, ADK (gene 132); assay: LTEA_HepaRG_ADK: Life Technologies and Expression Analysis (LTEA) Assay for adenosine kinase (ADK) gene using HepaRG (AID 2283471)
In short: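 ADK expression quantified by qRT-PCR, normalised to three housekeeping genes, after 48 h exposure of HepaRG cells to eight concentrations (top 100 uM, half-log steps, duplicate, 0.5% DMSO). Up- or down-regulation fitted relative to vehicle.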

[6] = read-out: Alpha-fetoprotein (AFP) gene, AFP (gene 174); assay: LTEA_HepaRG_AFP: Life Technologies and Expression Analysis (LTEA) Assay for Alpha-fetoprotein (AFP) gene using HepaRG (AID 2283472)
In short: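 HepaRG, single lot; 48 h post-plating -> serum-free induction medium; cpd 8-pt, 100 uM top, half-log, 0.5% DMSO, duplicate, 48 h. RNA -> qRT-PCR AFP, norm ACTB/GAPDH/POLR2A. Bidirectional fit vs DMSO.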

BCL2L11 (gene 10018) = assay: LTEA_HepaRG_BCL2L11: Life Technologies and Expression Analysis (LTEA) Assay for Bcl-2 (BCL2L11) gene using HepaRG (AID 2283473)
In short: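 Read-out is BCL2L11 transcript level by qRT-PCR, normalized to three housekeeping genes and fitted bidirectionally against 0.5% DMSO vehicle. HepaRG cells received chemicals for 48 h in serum-free induction medium, 100 uM down in half-log dilutions.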

[7] = read-out: Apolipoprotein A-V (APOA5) gene, APOA5 (gene 116519); assay: LTEA_HepaRG_APOA5: Life Technologies and Expression Analysis (LTEA) Assay for Apolipoprotein A-V (APOA5) gene using HepaRG (AID 2283474)
In short: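 Readout is APOA5 transcript level by qRT-PCR on Fluidigm dynamic arrays, normalized to three housekeeping genes. HepaRG cultures received chemicals for 48 h at up to 100 uM (half-log steps, 0.5% DMSO), with gain or loss scored relative to DMSO.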

[8] = read-out: Apoptosis regulator Bcl-2 (Homo sapiens) (UniProt P10415); assay: LTEA_HepaRG_BCL2: Life Technologies and Expression Analysis (LTEA) Assay for Bcl-2 gene using HepaRG (AID 2283475)
In short: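 HepaRG, plated 48 h then switched to serum-free induction medium; dosed 48 h, 8 conc. (max 100 uM, half-log steps), duplicate, 0.5% DMSO. Lysis in RLT, RNA isolated, TaqMan qRT-PCR for BCL2; ACTB/GAPDH/POLR2A normalisation; bidirectional fit vs DMSO.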

[9] = read-out: Bcl-2 (BID) gene, BID (gene 637); assay: LTEA_HepaRG_BID: Life Technologies and Expression Analysis (LTEA) Assay for Bcl-2 (BID) gene using HepaRG (AID 2283476)
In short: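 Transcript levels of BID, measured by qRT-PCR and normalized to three housekeeping genes, were fitted bidirectionally against DMSO controls. Cells were HepaRG, dosed 48 h at up to 100 uM.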

Caspase-3 (Homo sapiens) = Caspase-3 (Homo sapiens) (UniProt P42574); assay: LTEA_HepaRG_CASP3: Life Technologies and Expression Analysis (LTEA) Assay for cysteine-aspartic acid protease (CASP3) using HepaRG (AID 2283477)
In short: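 Read-out is CASP3 mRNA level by TaqMan qRT-PCR in human HepaRG cells after 48 h chemical exposure. Eight half-log concentrations topping at 100 uM were tested in 0.5% DMSO; gain or loss was fitted relative to DMSO.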

[10] = read-out: Cytochrome P450 (CYP24A1), CYP24A1 (gene 1591); assay: LTEA_HepaRG_CYP24A1: Life Technologies and Expression Analysis (LTEA) Assay for Cytochrome P450 (CYP24A1) using HepaRG (AID 2283478)
In short: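 HepaRG, 48 h chemical exposure, 8-pt half-log CRC from 100 uM, 0.5% DMSO vehicle, duplicates. Endpoint: CYP24A1 mRNA by Fluidigm TaqMan qRT-PCR, normalized ACTB/GAPDH/POLR2A; gain/loss fit vs DMSO.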

[11] = read-out: Cytochrome P450 (CYP1A2), CYP1A2 (gene 1544); assay: LTEA_HepaRG_CYP1A2: Life Technologies and Expression Analysis (LTEA) Assay for Cytochrome P450 (CYP1A2) using HepaRG (AID 2283479)
In short: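 CYP1A2 transcript induction or loss, quantified by Fluidigm qRT-PCR against three housekeeping genes, was fitted bidirectionally against 0.5% DMSO controls. Human HepaRG cells received eight half-log concentrations from 100 uM over 48 h.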

[12] = read-out: cysteine-aspartic acid protease (CASP8), CASP8 (gene 841); assay: LTEA_HepaRG_CASP8: Life Technologies and Expression Analysis (LTEA) Assay for cysteine-aspartic acid protease (CASP8) using HepaRG (AID 2283480)
In short: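 HepaRG, 48 h exposure, duplicate wells; 8 conc, half-log from 100 uM, 0.5% DMSO. Serum-free induction medium. CASP8 mRNA by TaqMan qRT-PCR, norm. ACTB/GAPDH/POLR2A; gain/loss fitted vs DMSO.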

[13] = read-out: Cytochrome P450 (CYP2B6), CYP2B6 (gene 1555); assay: LTEA_HepaRG_CYP2B6: Life Technologies and Expression Analysis (LTEA) Assay for Cytochrome P450 (CYP2B6) using HepaRG (AID 2283481)
In short: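 HepaRG cells plated 48 h, switched to serum-free induction medium, then dosed 48 h (8 points, half-log from 100 uM, 0.5% DMSO). RNA isolated; CYP2B6 expression measured by qRT-PCR; gain or loss fitted relative to DMSO.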

[14] = read-out: Cytochrome P450 2C19 (Homo sapiens) (UniProt P33261); assay: LTEA_HepaRG_CYP2C19: Life Technologies and Expression Analysis (LTEA) Assay for CYP2C19 using HepaRG (AID 2283482)
In short: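 Transcript levels of CYP2C19 were quantified by qRT-PCR after HepaRG cells were treated for 48 hours with test chemicals up to 100 uM (eight half-log concentrations, 0.5% DMSO vehicle). Gain or loss of signal was fitted relative to DMSO.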

CYP2C8 (gene 1558) = assay: LTEA_HepaRG_CYP2C8: Life Technologies and Expression Analysis (LTEA) Assay for CYP2C8 using HepaRG (AID 2283483)
In short: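 CYP2C8 mRNA induction or loss, by qRT-PCR normalized to ACTB/GAPDH/POLR2A, is read in HepaRG cells after 48 h treatment. Concentrations run from 100 uM down in half-log dilutions, with 0.5% DMSO as vehicle and baseline.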

CYP2C9 (gene 1559) = assay: LTEA_HepaRG_CYP2C9: Life Technologies and Expression Analysis (LTEA) Assay for CYP2C9 using HepaRG (AID 2283484)
In short: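 Cells plated 48 h, switched to serum-free induction medium, then treated in duplicate for 48 h at eight concentrations (max 100 uM, 0.5% DMSO). RNA then analysed by qRT-PCR for CYP2C9; curves fitted in both directions relative to DMSO.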

CYP2E1 (gene 1571) = assay: LTEA_HepaRG_CYP2E1: Life Technologies and Expression Analysis (LTEA) Assay for CYP2E1 using HepaRG (AID 2283485)
In short: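 Human liver line HepaRG, plated 48 h, then serum-free induction medium + chemical x 48 h; 8-pt CRC from 100 uM, half-log, 0.5% DMSO, n=2. Readout: CYP2E1 mRNA qRT-PCR vs ACTB/GAPDH/POLR2A; bidirectional fit vs DMSO.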

CYP4A11 (gene 1579) = assay: LTEA_HepaRG_CYP4A11: Life Technologies and Expression Analysis (LTEA) Assay for CYP4A11 using HepaRG (AID 2283486)
In short: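 HepaRG, 48 h chem exposure, 8 conc (100 uM top, half-log), 0.5% DMSO vehicle; qRT-PCR readout, housekeeping-gene normalized; bidirectional curve fit vs DMSO baseline.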

Apoptosis regulator Bcl-2 (Homo sapiens), sequence (P10415 whole entry, looked up): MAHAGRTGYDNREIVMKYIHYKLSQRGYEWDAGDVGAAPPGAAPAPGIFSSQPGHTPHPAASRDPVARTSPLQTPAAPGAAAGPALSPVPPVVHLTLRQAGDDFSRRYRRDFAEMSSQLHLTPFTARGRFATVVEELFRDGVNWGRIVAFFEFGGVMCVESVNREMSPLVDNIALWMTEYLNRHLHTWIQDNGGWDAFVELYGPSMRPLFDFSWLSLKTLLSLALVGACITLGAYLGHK
Cytochrome P450 2C19 (Homo sapiens), sequence (P33261 whole entry, looked up): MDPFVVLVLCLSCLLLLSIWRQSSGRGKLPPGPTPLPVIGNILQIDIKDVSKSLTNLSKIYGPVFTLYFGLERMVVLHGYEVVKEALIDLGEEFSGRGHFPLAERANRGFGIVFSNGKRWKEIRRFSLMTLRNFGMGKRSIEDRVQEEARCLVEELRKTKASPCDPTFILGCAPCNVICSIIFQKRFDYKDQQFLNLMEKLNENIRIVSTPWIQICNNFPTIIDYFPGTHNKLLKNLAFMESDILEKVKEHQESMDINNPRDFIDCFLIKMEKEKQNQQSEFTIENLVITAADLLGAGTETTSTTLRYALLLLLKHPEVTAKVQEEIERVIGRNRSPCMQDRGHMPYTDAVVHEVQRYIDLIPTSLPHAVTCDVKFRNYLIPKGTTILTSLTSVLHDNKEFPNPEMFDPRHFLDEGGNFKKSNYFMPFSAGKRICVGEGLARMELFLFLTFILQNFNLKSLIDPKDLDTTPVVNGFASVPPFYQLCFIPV
Caspase-3 (Homo sapiens), sequence (P42574 whole entry, looked up): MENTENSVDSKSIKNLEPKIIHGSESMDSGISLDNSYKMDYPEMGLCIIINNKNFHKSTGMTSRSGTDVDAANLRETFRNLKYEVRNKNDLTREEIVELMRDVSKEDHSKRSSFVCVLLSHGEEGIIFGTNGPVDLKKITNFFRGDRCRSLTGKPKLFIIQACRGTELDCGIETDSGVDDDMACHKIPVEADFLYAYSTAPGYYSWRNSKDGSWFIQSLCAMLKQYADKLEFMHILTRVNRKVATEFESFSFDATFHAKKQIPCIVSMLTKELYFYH

With `CCCSP(=O)(OCC)Oc1ccc(Br)cc1Cl` (stereo not given) the outcome [1] was “inactive”, the outcome [2] was “inactive” and the outcome [3] was “inactive”. For the same molecule, the outcome [4] was “inactive”, the outcome [5] was “inactive” and the outcome [6] was “inactive”. For the same molecule, the outcome (BCL2L11 (gene 10018)) was “inactive”, the outcome [7] was “inactive” and the outcome [8] was “inactive”. The outcome [9] was “inactive”, the outcome (Caspase-3 (Homo sapiens)) was “inactive” and the outcome [10] was “inactive”. The outcome [11] was “inactive”, the outcome [12] was “inactive” and the AC50 [13] was 13.4 µM (active). For the same molecule, the outcome [14] was “inactive”, the outcome (CYP2C8 (gene 1558)) was “inactive” and the outcome (CYP2C9 (gene 1559)) was “inactive”. For the same molecule, the AC50 (CYP2E1 (gene 1571)) was 40.4 µM (active) and the outcome (CYP4A11 (gene 1579)) was “inactive”.

In the case of `CCNc1nc(Cl)nc(NC(C)(C)C#N)n1`, the outcome [1] is reported as “inactive”, the outcome [2] is reported as “inactive” and the outcome [3] is reported as “inactive”. The outcome [4] was “inactive”, the outcome [5] was “inactive” and the outcome [6] was “inactive”. For the same molecule, the outcome (BCL2L11 (gene 10018)) was “inactive”, the outcome [7] was “inactive” and the outcome [8] was “inactive”. The outcome [9] was “inactive”, the outcome (Caspase-3 (Homo sapiens)) was “inactive” and the outcome [10] was “inactive”. The outcome [11] was “inactive”, the outcome [12] was “inactive” and the AC50 [13] was 1.68 µM (active). For the same molecule, the AC50 [14] was 12.4 µM (active), the outcome (CYP2C8 (gene 1558)) was “inactive” and the outcome (CYP2C9 (gene 1559)) was “inactive”. For the same molecule, the AC50 (CYP2E1 (gene 1571)) was 13.2 µM (active) and the AC50 (CYP4A11 (gene 1579)) was 39.9 µM (active).

In the case of `CCCOCC(=Nc1ccc(Cl)cc1C(F)(F)F)n1ccnc1`, the AC50 [1] is reported as 72.2 µM (active), the AC50 [2] is reported as 15.8 µM (active) and the outcome [3] is reported as “inactive”. The AC50 [4] was 21.7 µM (active), the AC50 [5] was 78.5 µM (active) and the AC50 [6] was 15.8 µM (active). For the same molecule, the outcome (BCL2L11 (gene 10018)) was “inactive”, the outcome [7] was “inactive” and the outcome [8] was “inactive”. For the same molecule, the outcome [9] was “inactive”, the outcome (Caspase-3 (Homo sapiens)) was “inactive” and the outcome [10] was “inactive”. For the same molecule, the outcome [11] was “inactive”, the outcome [12] was “inactive” and the AC50 [13] was 30.4 µM (active). The AC50 [14] was 32.5 µM (active), the AC50 (CYP2C8 (gene 1558)) was 25.7 µM (active) and the AC50 (CYP2C9 (gene 1559)) was 20.3 µM (active). For the same molecule, the AC50 (CYP2E1 (gene 1571)) was 13.2 µM (active) and the AC50 (CYP4A11 (gene 1579)) was 23 µM (active).
